3T3 cytotox: kills NIH 3T3 cells; Potency, µM (series often up to 96.7 µM), for inactives: top-dose activity change, negative = cytotoxicity, hits mostly inhibitors; NIH 3T3 viability, CellTiter-Glo ATP luminescence, 48-72 h; 94,000 tested, 4.3% active; also: % is scaled to controls: 0 for no effect and ±100 for the full control effect; nearly all actives have a fitted effect of over 55% in size
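Mouse fibroblast NIH 3T3 cells, 400 per well, received compound via pintool and were incubated for 48 or 72 hr prior to CellTiter-Glo ATP luminescence measurement.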
NPR1 antag: human Npr1 receptor antagonism; P16066; HEK293 hNpr1 GloSensor cGMP, ANP-stimulated luminescence; Potency, µM (highest dose often 46.3 µM), without a hit: at the top dose activity change, negative = inhibition, hits mostly inhibitors; 76,000 tested, 1.6% active; calls by dose curve; also: % is scaled to controls: 0 for no effect and ±100 for the full control effect; nearly all actives have a fitted effect of over 60% in size
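HEK293 cells stably expressing human Npr1 and cGMP GloSensor pGS-40F, loaded 2 h with 2% GloSensor reagent, given compound 30 min at room temperature. Luminescence read before and 20 min after 0.1 nM hNppA.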
HEK293 tox: HEK 293 cell cytotoxicity; HEK 293 viability, ATP luminescence (CellTiter-Glo), 48-72 h; Potency, µM (top dose mostly 115 µM), inactives show at the top dose activity change, negative = cytotoxicity, most hits filed as inhibitors; 94,000 tested, 6.6% active; also: % is scaled to controls: 0 for no effect and ±100 for the full control effect; nearly all actives have a fitted effect of over 60% in size
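250 HEK 293 cells/well; compound by pintool; incubated 48 or 72 hr at 37 degree Celsius; CellTiter-Glo added, 10 min RT, luminescence imaged.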
FLuc inh: inhibitors of firefly (Photinus pyralis) luciferase; P08659; purified P. pyralis luciferase, luminescence, biochemical; Potency, µM (top dose mostly 115 µM), most hits filed as inhibitors; 76,000 tested, 2.5% active; AID 1347043; also: % is scaled to controls: 0 for no effect and ±100 for the full control effect; nearly all actives have a fitted effect of over 65% in size
Target sequence (P08659 whole entry, looked up): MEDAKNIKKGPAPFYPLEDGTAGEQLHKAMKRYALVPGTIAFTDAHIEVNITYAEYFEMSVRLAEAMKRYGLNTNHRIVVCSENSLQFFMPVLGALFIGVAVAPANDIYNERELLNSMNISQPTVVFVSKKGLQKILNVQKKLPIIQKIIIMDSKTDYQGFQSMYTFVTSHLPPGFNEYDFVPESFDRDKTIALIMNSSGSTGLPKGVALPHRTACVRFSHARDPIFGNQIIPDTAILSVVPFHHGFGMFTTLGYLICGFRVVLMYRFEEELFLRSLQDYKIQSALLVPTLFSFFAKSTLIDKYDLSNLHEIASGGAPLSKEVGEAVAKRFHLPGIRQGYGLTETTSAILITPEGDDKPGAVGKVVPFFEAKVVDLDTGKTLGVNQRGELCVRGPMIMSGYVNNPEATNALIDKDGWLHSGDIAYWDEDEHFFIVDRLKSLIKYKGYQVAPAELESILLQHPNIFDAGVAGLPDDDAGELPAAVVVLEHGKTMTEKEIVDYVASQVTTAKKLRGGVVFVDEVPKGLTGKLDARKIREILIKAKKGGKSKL
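Luminescence read by CCD imager after adding enzyme (10nM final) to wells holding compound, titrated in qHTS. Substrates 10uM each D-luciferin and ATP; buffer 50mM Tris acetate pH 7.5, 10mM Mg acetate, Tween-20, BSA.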
NPR1 antag cnf: confirmation of human Npr1 natriuretic peptide receptor antagonists; Potency, µM (doses to about 57.6 µM), for the others: at the top dose activity change, negative = inhibition, usual class: inhibitors; 1,400 tested, 76% active; HEK293 hNpr1 cGMP GloSensor luminescence, ANP-stimulated; shares compounds with NPR1 antag; calls by dose curve; also: nearly all actives have a fitted effect of over 70% in size
NPR2 antag: hNpr2 antagonism, selectivity versus Npr1; shares compounds with NPR1 antag; HEK293 hNpr2 GloSensor cGMP luminescence, CNP-stimulated; Potency, µM (top dose mostly 57.6 µM), for inactives: at the highest dose activity change, negative = inhibition, usual class: inhibitors; 1,400 tested, 67% active; calls by dose curve; also: nearly all actives have a fitted effect of over 70% in size
FLuc counter: FLuc enzyme inhibition, Npr1 counter-screen; Potency, µM (top dose mostly 57.6 µM), inactives show at the top dose activity change, negative = inhibition, most hits filed as inhibitors; shares compounds with NPR1 antag; 1,400 tested, 0.7% active; purified FLuc enzyme, luminescence, Km substrate; also: 0% is about no effect
GloSensor cGMP: reduces cGMP signal in GloSensor control cells; HEK293 GloSensor cGMP, SNP-stimulated, luminescence; 1,400 tested, 69% active; shares compounds with NPR1 antag; Potency, µM (top dose mostly 57.6 µM), for inactives: at the top dose activity change, negative = inhibition, actives largely listed as inhibitors; calls by dose curve; also: % is scaled to controls: 0 for no effect and ±100 for the full control effect; nearly all actives have a fitted effect of over 70% in size
* marks the source's active call; other numbers are inactive results; i = inactive; ? = inconclusive; · = no result shown; ! = a repeat was not active; [ ] = another dose, or the depositor's remark. Most compounds without a hit are left out; they make up all but 11% or so of the library. Unless noted, calls follow the shape of the dose curve; as a rule, active = well fitted curve in the direction sought with a large enough effect; inconclusive = small, poorly fitted or top-dose-only effect, or another doubt; inactive = no such curve, though single readings can be large; an effect the other way counts as inactive or inconclusive. Potency is read from the fitted curve at half-maximal effect.

SMILES | 3T3 cytotox | NPR1 antag | HEK293 tox | FLuc inh | NPR1 antag cnf | NPR2 antag | FLuc counter | GloSensor cGMP
O=c1[nH]c(C2CCN(Cc3ccc(-c4cccnc4)cc3)CC2)nc2ccc(F)cc12 | 5.62µM*! | ? | ? | i | 19.3µM* | 19.3µM* | -0.4% | 17.2µM*
O=C(Nc1ccc(Cl)cc1)c1nc2c(o1)CCN(Cc1cccc(F)c1)CC2 | ? | 7.94µM* | ? | i | 11.1µM* | 15.7µM* | -23.5%[86.2 µM] | 11.1µM*
COc1ccc(Nc2cnc3ccc(-c4ccccc4OC)nn23)cc1OC | ? | 28.2µM* | ? | i | 25µM* | 25µM* | ? | 22.2µM*
O=C(NCc1ccccc1)c1nc2sccn2c1-c1ccc(F)cc1 | -9.2% | · | i | · | · | · | · | ·
CC(C)CNc1ccc2c(n1)C(C)(C(=O)NC1COC1)CN(Cc1ccccc1)C2 (stereo not drawn) | ? | -10.8%[70.6 µM] | ? | i | · | · | · | ·
COCc1nc(-c2ccc(OC3CN(C(=O)NCc4ccc(OC)cc4)C3)cc2)no1 | ? | ? | -31.6% | i | 24.3µM* | ? | -2.0% | 19.3µM*
O=C(NC1CCCC1)NC1CCCN(c2ccc3nnc(C4CC4)n3n2)C1 (stereo not drawn) | -14.3% | · | 2.3% | · | · | · | · | ·
COc1ccc(-c2ccnc(N[C@H]3CO[C@H]4[C@@H]3OC[C@@H]4NS(=O)(=O)c3cccs3)n2)cc1 | -30.2% | ? | ? | i | · | · | · | ·
COc1ccc(CN2C=C(C(=O)OCc3noc(-c4cccc(OC)c4)n3)C(C)=NS2(=O)=O)cc1 | ? | ? | ? | i | ? | -29.6% | 0.4% | ?
OC[C@H]1CCN(c2ccnc3c(C(F)(F)F)cccc23)C[C@H]1O | -3.6% | -0.9% | ? | i | · | · | · | ·
O=C(CCc1nc2ccccc2s1)N1CCCC(c2nc(C3CCOCC3)no2)C1 (stereo not drawn) | -26.3% | -14.3% | ? | i | -10.3% | 1.6% | -7.2% | -4.1%
O=C(Nc1ccccc1)N1CCOC(CN(CC2CC2)C(=O)c2cccc(F)c2)C1 (stereo not drawn) | ? | -16.3% | ? | ? | · | · | · | ·
Cc1ccc(OCC(=O)N2CCC(Cc3nc(-c4ccccc4)no3)CC2)cc1 | ? | 12.6µM* | 39.8µM* | i | 15.3µM* | 15.3µM* | 26.1% | 12.2µM*
CCC[C@H]1CN(C(=O)c2ccccc2Cc2ccc(C)cc2)C[C@@H]1N | 89.1µM* | -29.5% | ? | i | ? | ? | -1.3% | -20.6%
CC(=O)N1CCC(Cc2noc(-c3ccccc3)n2)C1 (stereo not drawn) | -12.6% | 4.4% | ? | i | · | · | · | ·
O=C(NCCCc1ccccc1)c1n[nH]c2c1CN(C(=O)c1ccccc1Cl)CC2 | ? | 0.0% | ? | ? | · | · | · | ·
COC[C@@H]1CN(C(=O)c2cccn2C)C[C@H]1c1ccncc1 | -7.9% | 1.5% | -0.7% | i | · | · | · | ·
CCCC(=O)Nc1cccc(C(=O)NC(C(=O)O)c2c(C)n[nH]c2C)c1 (stereo not drawn) | i | -2.2% | i | i | · | · | · | ·
CC(C)(Oc1nn(Cc2cccc(Cl)c2)c2ccccc12)C(=O)NCCc1cnc[nH]1 | ? | 22.4µM* | ? | i | 28µM* | 25µM* | 1.6%[86.2 µM] | 25µM*
O=C(NCCc1cccnc1)c1cc2n(n1)CC(c1ccc(Br)cc1)OC2 (stereo not drawn) | ? | 11.2µM* | 39.8µM* | i | 19.3µM* | 19.3µM* | -0.4% | 12.2µM*
O=C(C1COc2ccccc2O1)N1CCN(c2cc(-c3ccc(Cl)cc3)[nH]n2)CC1 (stereo not drawn) | ? | ? | 44.7µM* | i | 15.3µM* | 21.7µM* | 1.5% | 13.7µM*
O=C(c1ccccc1Cl)N1CCN(c2cc(-c3ccc(Cl)cc3)[nH]n2)CC1 | ? | 7.94µM* | ? | i | 13.7µM* | 13.7µM* | -5.5% | 10.9µM*
O=C(c1ccc(Br)cc1)N1CCN(c2cc(-c3ccc(Cl)cc3)[nH]n2)CC1 | 39.8µM* | ? | 44.7µM* | i | 21.7µM* | 24.3µM* | 0.0% | 15.3µM*
CC(=O)Nc1cccc(-c2ccc3c(n2)c(=O)ncn3Cc2ccccc2)c1 | ? | -7.4%[70.6 µM] | -5.5%[172 µM] | i | · | · | · | ·
Cc1cc(F)ccc1NC(=O)c1cc2n(n1)CC(c1ccc(Br)cc1)OC2 (stereo not drawn) | -29.4% | ? | 79.4µM* | i | ? | ? | 1.1% | ?
SMILES | 3T3 cytotox | NPR1 antag | HEK293 tox | FLuc inh | NPR1 antag cnf | NPR2 antag | FLuc counter | GloSensor cGMP
Cc1ccc(C2Cn3nnc(C(=O)N4CCN(C(=O)c5ccc(Cl)cc5)CC4)c3CO2)cc1 (stereo not drawn) | -6.8% | -3.5% | -5.9% | i | · | · | · | ·
COc1ccc(NC(=O)c2ccc3c(c2)OCCN(C2CCC2)C3)cn1 | -20.9%[138 µM] | -2.5%[70.6 µM] | ? | i | · | · | · | ·
O=C(CC1CCCCN(Cc2ccccc2)C1=O)N1CCN(c2ccc(F)cc2)CC1 (stereo not drawn) | -27.2% | 11.2µM* | ? | i | 24.3µM* | 21.7µM* | 1.3% | 21.7µM*
COc1ccc(-c2cc(C(=O)N3CCOCC3)c3c(C4CCNC4)nn(C)c3n2)cc1 (stereo not drawn) | -29.5% | · | -25.0% | · | · | · | · | ·
O=C(Cc1ccc(Br)cc1)N1CCCN(c2cc(-c3ccc(F)cc3)[nH]n2)CC1 | ? | ? | ? | i | ? | ? | 1.8% | 27.3µM*
Cc1cccc(=O)n1CCC(=O)N1CCCn2nc(CO)cc2C1 | -5.7% | 0.0% | i | i | · | · | · | ·
COCCN1C(=O)Cc2ccccc2C1C(=O)NCc1ccc(N2CCCCC2)cc1 (stereo not drawn) | i | 1.0% | -0.5% | i | · | · | · | ·
CCCn1ccnc1CN1CCc2nc(-c3ccc(Cl)cc3)[nH]c2C1 | ? | 5.0% | ? | ? | · | · | · | ·
CN(C)CC1(O)CCC2(CCN(C(=O)c3cccc(F)c3)CC2)CC1 | -21.9% | 1.5% | -21.7% | i | · | · | · | ·
CC1Oc2ccc(NC(=O)NCc3ccccc3)cc2CN(C2CCCc3ccccc32)C1=O (stereo not drawn) | ? | -10.3% | ? | i | · | · | · | ·
CCOc1ccc(C(=O)N2CCN(c3cc(-c4ccc(Cl)cc4)[nH]n3)CC2)cc1OCC | 22.4µM* | 2.24µM* | 20µM* | i | 7.69µM* | 13.7µM* | -0.6% | 9.68µM*
